An excerpt weighted towards active compounds, which were near 2.2% of everything screened.
KLF5 inh: suppresses KLF5 promoter-driven expression; DLD-1 KLF5 promoter-luciferase reporter, luminescence; inhibition, % at 5 µM; hit rate 0.23% among 290,000; AID 1700;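 active = inhibition above a per-plate limit of that plate's mean compound inhibition plus 3 SD, cut at about 60% in these data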;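 note: 0% = DMSO wells and 100% = LY294002 at 200 µM; higher means less KLF5 promoter-driven luciferase light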
Ba/F3 V617F tox: loss of viability in JAK2V617F-driven Ba/F3 cells; inhibition, % at 5.6 µM; hit rate 1.1% among 220,000; Ba/F3 EpoR-JAK2V617F viability, ATP luminescence; AID 1446;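 active = inhibition above the campaign mean plus 3 SD over all tested compounds, cut at about 24% in these data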;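 note: cytokine-independent growth of Ba/F3 cells driven by EpoR plus mutant JAK2; 0% = DMSO-treated cells and 100% = JAK inhibitor I control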
APP 5UTR inh: APP translation inhibition; SH-SY5Y APP 5'UTR-luciferase reporter, luminescence; inhibition, % at 2 µM; hit rate 0.82% among 190,000; AID 1285;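 active = inhibition above a set limit, derived from the sample mean plus 3 SD, cut at about 45% in these data; inconclusive = one replicate passes the limit while the other fails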
BaF3 parental: reduces parental Ba/F3 cell viability, JAK2V617F counter-screen. hit rate 1.1% among 220,000. inhibition, % at 5.6 µM. CellTiter-Glo ATP luminescence;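 active = inhibition above a per-campaign cutoff, the mean inhibition of all tested compounds plus 3 SD, cut at about 27% in these data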;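 note: 0% = DMSO wells and 100% = JAK Inhibitor I control wells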
aSyn 5UTR inh: 5' untranslated region of α-synuclein, MLPCN primary screen; alpha-synuclein 5'UTR reporter, inhibitor activity; inhibition, % (tested at 7.5 µM); hit rate 0.82% among 300,000; AID 1813; in the data active = inhibition above about 60%; inconclusive = no clear call, values can overlap the other calls;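 note: H4 neuroglioblastoma cells stably carrying SNCA 5'UTR luciferase fusion; 0% = DMSO wells and 100% = positive control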
IEC-6 tox: IEC-6 cytotoxicity, counter-screen for KLF5 inhibitors; luminescence viability; inhibition, % at 5 µM; hit rate 0.78% among 290,000; in the data active = inhibition above about 22%;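 note: 0% = plate median of test compound wells and 100% = cytotoxic reference compound wells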
* hit, by the source's call; ? = inconclusive; . = not tested or not shown.

SMILES	KLF5 inh	Ba/F3 V617F tox	APP 5UTR inh	BaF3 parental	aSyn 5UTR inh	IEC-6 tox
Cn1c(=O)c(C(=O)NCc2ccc(Cl)cc2)c(O)c2ccccc21	-34.2	.	.	.	4.7	-4.0
CCOC(=O)CCS(=O)(=O)c1nc(-c2ccccc2)cc(C(F)(F)F)n1	-13.2	39.2*	30.5	6.6	-129.3	7.9
CCOC(=O)c1ccc2nc(Nc3nc4ccc(F)cc4s3)sc2c1	49.0	-1.8	6.8	5.2	13.3	-6.8
O=C(Nc1ccc(N2CCOCC2)cc1)c1ccc(Br)o1	-87.1	.	.	.	-40.2	-3.3
Cc1cccc(-n2ncc3c(N4CCCC4)ncnc32)c1	-121.7	5.5	-137.7	8.9	29.3	2.5
COC(=O)c1[nH]c(C)c(/C(O)=C2\C(=O)C(=O)N(CCN3CCOCC3)C2c2cccs2)c1C (stereo not drawn)	.	.	.	.	8.5	.
CCCC(=O)OCCNc1cc(Sc2nc3ccccc3[nH]2)c2nonc2c1[N+](=O)[O-]	22.5	-1.6	74.5*	-0.6	-1.9	7.2
O=C(O)CCNS(=O)(=O)c1ccc2c(c1)OCCCO2	-17.2	2.6	-4.8	2.5	9.5	0.5
CCc1ccc(/C=C2\SC(=S)N(CCC(=O)NC3=NCCS3)C2=O)cc1	24.6	-2.2	52.6*	-1.6	89.5*	-0.4
O=C1C=C(c2ccccc2)C[C@H](c2cccs2)[C@H]1n1nnc([N+](=O)[O-])n1	-38.1	1.1	14.6	5.6	88.3*	-4.7
C1=C2C[N+]3(CCCC3)CC2Cc2ccc3ccccc3c21 (stereo not drawn)	-6.1	63.9*	12.2	55.5*	-1.4	1.7
N#CC1=C2SCN(c3ccccc3)CN2C(=O)CC1c1ccccc1Cl (stereo not drawn)	-12.8	2.1	0.4	39.3*	-16.2	4.6
CCCCC(=O)NC(c1ccccc1Cl)c1ccc2cccnc2c1O (stereo not drawn)	71.5*	.	.	.	83.4*	19.4
COc1c(Cl)cnn(-c2ccccc2)c1=O	-23.6	-1.4	10.5	2.3	3.5	-2.4
COc1ccc(CN(C)Cc2nc(Cc3cccc(F)c3)no2)c2cccnc12	8.4	46.3*	3.0	61.9*	12.5	9.2
COc1cc2c(cc1OC)CN(C(=O)C1CCCN1S(=O)(=O)c1ccc(F)cc1)CC2 (stereo not drawn)	-17.8	.	.	.	4.7	1.1
Cc1sc(NC(=S)NC(=O)c2ccco2)c(C(N)=O)c1C	-7.6	0.9	-37.4	1.7	-92.2	-2.0
CCOC(=O)CNC(=O)CSc1nnc(NC(=O)c2ccc(C)cc2)s1	-41.4	-1.3	-36.6	-0.6	73.9*	5.2
CC(=O)Nc1ccc(NC(=O)C(C)OC(=O)CSCc2cccc(Cl)c2)cc1 (stereo not drawn)	.	.	.	.	4.9	.
Cc1cc(N2CCN(C)CC2)nc2ccc(NC(=S)N3CCCCC3)cc12	-24.1	0.5	-17.5	5.0	-84.7	-2.4
CC1(C)N=C(N)NC(Nc2ccc(Br)cc2)=N1	-15.2	9.1	-9.2	34.5*	13.1	2.2
Cc1cc(C(=O)NN)c2cc(Br)ccc2n1	21.6	3.7	75.0*	4.5	2.9	6.1
COc1ccc2nc(C)cc(Nc3ccc(C)cc3)c2c1	-27.9	.	.	.	26.5	3.7
CCCC(C(=O)NCCC(C)C)N(Cc1ccccc1Cl)C(=O)c1snc(C(N)=O)c1N (stereo not drawn)	6.4	.	.	.	17.3	4.6
CC(C)OCCCNc1ncnc2c1[nH]c1ccccc12	-10.0	40.4*	0.7	51.7*	-178.4	9.3
SMILES	KLF5 inh	Ba/F3 V617F tox	APP 5UTR inh	BaF3 parental	aSyn 5UTR inh	IEC-6 tox
CCOCCCNC(=O)c1c(N)n(-c2ccc3c(c2)OCO3)c2nc3ccccc3nc12	-1.4	35.7*	.	59.9*	20.7	21.5
CCCCc1ccc(S(=O)(=O)NCCc2ccncc2)cc1	-22.0	0.5	9.3	7.3	4.7	6.9
c1ccc(CSc2nnc3ccc(-c4ccncc4)nn23)cc1	-8.1	3.5	-10.0	2.7	0.2	4.5
O=[N+]([O-])c1ccc(OCCO)c(P(=O)(c2ccccc2)c2ccccc2)c1	13.9	2.9	.	-1.6	4.3	-1.5
CCCCN(C)Cc1cc(=O)oc2ccc3ccccc3c12	-14.1	.	.	.	9.6	4.0
CCN(CC)S(=O)(=O)c1ccc(NN=C2CCN(C)CC2)c([N+](=O)[O-])c1	-17.2	-1.0	-0.1	7.5	-8.0	-5.0
Cc1cccc2c1-c1sc(C(=O)NCCCN3CCCC(C)C3)cc1CO2 (stereo not drawn)	-5.6	.	.	.	69.5*	6.4
COc1nc(Nc2nc3ccccc3c(=O)[nH]2)nc2ccc(C)cc12	-24.8	-1.4	.	-2.5	89.9*	-7.1
COc1ccc(-c2csc(NC(=O)c3ccccc3NS(=O)(=O)c3ccc(F)c(F)c3)n2)cc1	77.8*	99.7*	-5.7	102.7*	73.6*	57.6*
O=C1/C(=C/c2ccncc2)CCC/C1=C\c1ccncc1	38.1	22.2	82.2*	-13.7	-100.9	17.1
COC(=O)c1[nH]c2ccc(F)cc2c1NS(=O)(=O)c1ccc(OC)cc1	53.3	80.9*	88.6*	61.3*	99.5*	51.8*
C=C(C)CSc1nc2sc3c(c2c(=O)n1C1CCCCC1)CCN(C)C3	-1.2	50.6*	.	54.5*	32.3	1.5
O=C(NCCN1CCOCC1)c1ccncc1	3.4	-1.1	-14.1	1.5	10.8	-7.6
CCN1/C(=C/c2cc[n+](C)cc2)C=Cc2cc(C)ccc21	-5.7	99.4*	-0.6	73.3*	.	-2.6
Cc1ccccc1NC(=S)N=Nc1c(O)n(C)c2ccc(S(=O)(=O)N3CCOCC3)cc12	-10.1	2.1	17.5	8.1	77.9*	3.6
COc1ccc(C(=O)/C=C/C(=O)N(CC(=O)NC2CCCCC2)Cc2ccc(F)cc2)c(O)c1	16.8	1.3	77.8*	6.2	71.8*	-7.3
CCC(Oc1ccccc1)C(=O)Nc1cc(C)on1 (stereo not drawn)	1.4	-0.8	4.7	-2.5	5.9	1.3
COc1ccc(OC)c(C2=NS(=O)(=O)N(C)C(C(=O)Nc3cccc(C(C)=O)c3)=C2)c1	-8.0	.	.	.	-7.4	-0.9
O=C(O)c1ccccc1NC(=O)C1CCCO1 (stereo not drawn)	-9.7	-3.0	-13.2	0.8	14.2	3.9
O=C(C1CCCCC1)N1CCC(CO)(Cc2ccccc2Cl)CC1	14.1	0.9	19.4	5.0	4.8	0.7
CCN(C(=O)c1ccc(C(C)(C)C)cc1)c1nnc(Cn2nnc3ccccc32)s1	-27.6	27.3*	13.2	54.6*	-22.8	8.8
O=C(CCC(=O)c1ccccc1)NCc1ccccc1	-3.1	4.0	.	-4.3	-3.2	4.6
O=C(CN(C(=O)c1ccc(Cl)cc1Cl)N1C(=O)C2C3C=CC(C3)C2C1=O)c1ccc(F)cc1 (stereo not drawn)	-6.4	5.8	-6.0	4.4	-9.1	4.4
O=C(Nc1ccc(Nc2ccccc2)cc1)C(Cl)(Cl)Cl	-25.6	-3.7	5.6	50.2*	-49.0	-5.9
CC(=O)Nc1ccc(NC(=O)/C(Cl)=C/c2ccccc2)cc1	-26.2	2.0	-81.7	93.1*	-117.5	7.0
O=C(c1cccnc1)N1CCN(C/C=C/c2ccccc2)CC1	-18.0	0.4	-9.1	5.6	14.7	2.8
Cc1cccc(-n2ncc3c(N4CCOCC4)ncnc32)c1	42.5	8.0	-66.6	11.7	77.3*	2.7
CCc1nc(CN2CCCC(C(=O)c3ccc4c5c(cccc35)CC4)C2)c(C)[nH]1 (stereo not drawn)	-13.3	2.7	-3.9	82.0*	30.8	9.7

Screening data from PubChem BioAssay.
